Screening data from PubChem.
A selection: hits, their analogues and other compounds. The true share with any hit is near 2%.
B2AR ag = beta2AR agonists driving receptor internalization, primary screen, cell-based, FAP fluorogen, flow cytometry | response, % (no concentration beside the values) | Am2.2-beta2AR cells | Beta-2 adrenergic receptor (Homo sapiens), P07550 | actives 0.43% (n = 340,000) | AID 504454, 2011;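 active = response above a set limit, near 3 SD of response in nonfluorescent compounds, cut at about 42% in these data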
TLR4 MyD88 comp = inhibitors of TLR4-MyD88 association in cells, primary screen, cell-based, HeLa CL3-4, BLA complementation, FRET ratio; inhibition, % at 8.4 µM; actives 0.18% (n = 200,000); AID 861, 2007; HeLa CL3-4 TLR4/MyD88 BLA complementation; in the data active = inhibition above about 25%;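 also: 0% = vehicle and 100% = reference inhibitor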
ABHD5 PLIN5 PPI = ABHD5-PLIN5 interaction inhibitors, primary screen, cell lysate, split luciferase complementation, luminescence; Perilipin-5 (Homo sapiens) + 1-acylglycerol-3-phosphate O-acyltransferase ABHD5 (Homo …; Split G. princeps luciferase complementation, 4 h; inhibition, % at 4 µM; actives 0.78% (n = 360,000); AID 602281, 2012;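 active = inhibition above the mean inhibition across every tested compound plus 3 SD, cut at about 22% in these data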;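 also: 0% = DMSO only wells and the 100% control is not disclosed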
TLR9-MyD88 inh = inhibitors of TLR9-MyD88 association in cells, primary screen, cell-based, CHO, BLA complementation, fluorescence; Toll-like receptor 9 (Homo sapiens) + Myeloid differentiation primary response protein …; actives 0.21% (n = 340,000); AID 504734, 2011; inhibition, % at 4.98 µM; CCF4 FRET ratio;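 active = inhibition above the mean over all tested compounds plus 3 SD, cut at about 21% in these data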;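 also: 0% = DMSO only wells and 100% = clavulanate BLA inhibitor control wells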
Target sequence (Q99836 whole entry, looked up): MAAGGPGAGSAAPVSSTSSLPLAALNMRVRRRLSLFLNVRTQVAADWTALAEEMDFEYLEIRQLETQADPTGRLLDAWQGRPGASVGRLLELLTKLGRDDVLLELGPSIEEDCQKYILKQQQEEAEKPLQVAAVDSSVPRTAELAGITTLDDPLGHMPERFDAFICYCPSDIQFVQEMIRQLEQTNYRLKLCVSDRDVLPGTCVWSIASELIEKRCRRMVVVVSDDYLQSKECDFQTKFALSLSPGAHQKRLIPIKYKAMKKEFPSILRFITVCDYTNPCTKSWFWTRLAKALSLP
Target sequence (Q9NR96 whole entry, looked up): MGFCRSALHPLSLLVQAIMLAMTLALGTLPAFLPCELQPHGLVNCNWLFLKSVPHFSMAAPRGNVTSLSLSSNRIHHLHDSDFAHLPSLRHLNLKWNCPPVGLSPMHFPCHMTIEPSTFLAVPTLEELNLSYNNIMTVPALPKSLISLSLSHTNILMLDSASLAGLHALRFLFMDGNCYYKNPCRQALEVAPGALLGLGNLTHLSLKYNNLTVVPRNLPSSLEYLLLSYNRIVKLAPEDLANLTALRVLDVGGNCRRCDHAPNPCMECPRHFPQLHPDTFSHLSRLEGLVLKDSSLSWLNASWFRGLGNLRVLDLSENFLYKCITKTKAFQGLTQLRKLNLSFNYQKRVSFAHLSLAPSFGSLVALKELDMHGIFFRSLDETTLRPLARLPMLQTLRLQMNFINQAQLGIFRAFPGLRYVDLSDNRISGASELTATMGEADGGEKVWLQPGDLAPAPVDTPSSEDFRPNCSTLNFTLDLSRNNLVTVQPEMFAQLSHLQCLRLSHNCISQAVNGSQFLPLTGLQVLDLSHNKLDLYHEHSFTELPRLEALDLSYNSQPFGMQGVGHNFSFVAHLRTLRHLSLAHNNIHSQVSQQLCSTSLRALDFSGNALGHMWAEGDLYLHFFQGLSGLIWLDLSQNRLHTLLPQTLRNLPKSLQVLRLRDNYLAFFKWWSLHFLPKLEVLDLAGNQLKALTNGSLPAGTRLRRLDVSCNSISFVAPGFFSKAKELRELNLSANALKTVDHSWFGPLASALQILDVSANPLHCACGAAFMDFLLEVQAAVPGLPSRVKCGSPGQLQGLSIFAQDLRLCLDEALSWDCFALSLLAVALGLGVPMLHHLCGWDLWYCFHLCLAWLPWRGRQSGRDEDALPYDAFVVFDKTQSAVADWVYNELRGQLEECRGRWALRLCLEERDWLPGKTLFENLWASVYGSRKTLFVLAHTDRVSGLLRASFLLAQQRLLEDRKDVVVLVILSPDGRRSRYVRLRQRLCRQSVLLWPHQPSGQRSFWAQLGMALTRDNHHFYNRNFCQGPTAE
Exocytosis inh = LAMP-1 surface exposure blockers, TALL-104 cells – cell-based, flow cytometry, MLPCN library, primary screen; TALL-104 LAMP-1 surface exposure; cells stimulated with thapsigargin and PMA; inhibition, % at 10 µM; actives 0.66% (n = 360,000);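 active = inhibition above about 55%, limit read from the data; inconclusive = no clear call, values can overlap the other calls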
NOD2 RIPK2 PPI = NOD2-RIPK2 binding disruptors in cells, primary screen, fluorescence, CHO cells, BLA complementation. CCF4 ratio. actives 0.38% (n = 360,000). Receptor-interacting serine/threonine-protein kinase 2 (Homo sapiens), O43353. inhibition, % at 4.98 µM; in the data active = inhibition above about 21%;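 also: 0% = vehicle only and 100% = reference blocker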
ABHD5-PLIN5 conf = ABHD5-PLIN5 interaction inhibitors, confirmation, biochemical, luminescence; shares compounds with ABHD5 PLIN5 PPI; inhibition, % at 4 µM; actives 67% (n = 2,200); in the data active = inhibition above about 23%;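 also: 0% = DMSO vehicle wells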
HNF4 counter = HNF4 dimerization inhibitors, counter-screen for ABHD5-PLIN5 interaction inhibitor project, biochemical, split-luciferase complementation, luminescence; shares compounds with ABHD5 PLIN5 PPI; inhibition, % at 4 µM; actives 77% (n = 2,200); AID 651674, 2012;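 active = mean inhibition across replicate wells exceeding the computed hit threshold, cut at about 13% in these data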;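 also: light from luciferase halves that rejoin when HNF4 fusion proteins dimerize; 0% = DMSO only wells and the 100% control is not given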
NOD2 RIPK2 conf = NOD2-RIPK2 binding disruptors, retest, confirmation, fluorescence, CHO cells, BLA complementation, triplicate | actives 70% (n = 1,200) | CCF4 FRET | shares compounds with NOD2 RIPK2 PPI | inhibition, % at 4.98 µM;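 active = mean inhibition across replicates above a set limit taken from the earlier primary screen, cut at about 21% in these data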;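 also: 0% = DMSO-only wells and the high end = clavulanate BLA-blocked wells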
BLA counter = hits BLA reporter in NOD2-RIPK2 inhibitor counterscreen | inhibition, % at 4.98 µM | shares compounds with NOD2 RIPK2 PPI | CHO BLA reporter, CCF4 FRET ratio | actives 57% (n = 1,200);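 active = mean inhibition above the low-control mean inhibition plus three low-control SD, cut at about 11% in these data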;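 also: 0% = DMSO only wells and 100% = clavulanate high control wells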
Exocytosis CP01 = inhibitors of lytic granule exocytosis, confirmation, TALL-104 cells, flow cytometry, Cherry Pick01; AID 651954, 2012; LAMP-1 externalization; stimulated with PMA plus thapsigargin; inhibition, % at 10 µM; actives 11% (n = 1,500); shares compounds with Exocytosis inh; in the data active = inhibition above about 60%;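 also: 0% = stimulated vehicle wells and 100% = unstimulated wells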
The depositor's hits bear a star; ? = inconclusive; . = no result shown.

SMILES	B2AR ag	TLR4 MyD88 comp	ABHD5 PLIN5 PPI	TLR9-MyD88 inh	Exocytosis inh	NOD2 RIPK2 PPI	ABHD5-PLIN5 conf	HNF4 counter	NOD2 RIPK2 conf	BLA counter	others
OC[C@@H]1[C@@H](c2ccccc2)C(c2cccc(Cl)c2)=NN1c1ccccc1	-0.2	.	-13.8	-4.3	-0.4	32.6*	.	.	27.4*	53.8*
C=CCOc1ccc(C(=O)/C=C2/C(=O)Nc3ccccc32)cc1	-1.3	.	67.2*	8.5	12.7	24.6*	71.8*	67.5*	-0.5	-1.6
CCOC(=O)c1ccc(NC(=O)c2sc3nc(N4CCOCC4)c4c(c3c2N)CCCC4)cc1	11.6	.	3.6	-1.5	92.7*	-12.5	.	.	.	.	Exocytosis CP01=-12.7
Cc1ccccc1CS(=O)(=O)c1nnc([C@H](Cc2ccccc2)NC(=O)OC(C)(C)C)o1	61.1*	7.7	42.9*	11.8	39.0	57.1*	57.3*	105.5*	50.3*	1.9
C/C(=N\NC(=S)NCc1ccccc1)c1ccccc1	-0.5	-2.0	-4.4	5.0	-0.6	14.1	.	.	.	.
O=C(COC(=O)c1c(F)cccc1F)Nc1ccc2[nH]c(=O)[nH]c2c1	-0.3	-8.9	-1.9	3.9	24.0	-1.7	.	.	.	.
CC1CC(C)CN(C(=O)c2ccc(-c3ccc([N+](=O)[O-])cc3)o2)C1 (configuration not stated)	26.5	.	28.2*	4.9	73.9*	8.5	14.7	3.4	.	.	Exocytosis CP01=-11.9
COc1cc(CNCCCN2CCOCC2)cc(Br)c1OCc1ccc(Cl)cc1	38.6	10.1	35.4*	1.7	57.8*	10.4	16.9	0.9	.	.	Exocytosis CP01=26.5
O=C(/C=C/c1cccnc1)/C=C/c1cccnc1	67.5*	.	94.9*	6.6	8.3	22.8*	102.2*	108.0*	48.4*	3.7
COc1ccccc1Cc1c(C(C)(C)C)nc2cc(C)c(Br)c(C)n12	.	.	-20.7	.	3.4	24.3*	.	.	-3.2	12.1*
CCOC(=O)c1cc([N+](=O)[O-])cc([N+](=O)[O-])c1Sc1ncnc2nc[nH]c12	39.0	.	37.6*	5.2	21.9	39.3*	61.7*	101.8*	67.4*	-15.1
Cc1ccc(NN2C(=O)C=C(c3ccccc3)C2=O)cc1	.	-2.7	91.8*	.	67.2*	84.0*	99.7*	105.0*	85.8*	0.6
COc1cc(C(c2nnnn2C(C)(C)C)N2CCN(c3nc4ccccc4s3)CC2)ccc1O (configuration not stated)	-0.8	-3.8	21.4	-10.5	58.1*	-2.0	.	.	.	.	Exocytosis CP01=37.0
Cc1cccc(C(=O)OCC(=O)NCc2ccc(Cl)cc2)c1	.	.	6.0	-1.4	3.1	2.9	.	.	.	.
Cc1ccc(C(C[N+](=O)[O-])n2nc(C)cc2C)cc1 (configuration not stated)	18.4	19.2	4.3	-2.4	8.8	-5.3	.	.	.	.
CC[C@]12c3[nH]c4cc(-c5ccco5)ccc4c3CCN1C(=O)[C@@H](CC(=O)NCc1ccc(OC)c(OC)c1)C[C@@H]2C(=O)N1CCN(C(=O)C2CC2)CC1	1.4	.	-0.1	0.9	-2.0	-3.0	.	.	.	.
Cn1cnc([N+](=O)[O-])c1S(=O)(=O)Oc1ccc(Cl)cc1	14.1	.	73.0*	2.2	30.7	21.2*	85.3*	104.5*	47.0*	-1.3
O=C(C(=Cc1ccc(F)cc1)C(=O)c1ccccc1)c1ccccc1	.	.	93.7*	.	38.0	29.0*	96.8*	87.4*	12.8	-3.0
CCOc1ccc(Cl)cc1-c1cc(C(=O)Nc2ccc(Br)cc2)[nH]n1	.	.	3.1	.	5.8	-5.5	.	.	.	.
Cc1c(Cl)sn(-c2ccc(Cl)cc2)c1=O	48.8*	24.1	26.1*	3.6	92.1*	29.0*	77.5*	106.6*	89.1*	28.3*
Fc1ccccc1CSc1nnc(-c2cnccn2)n1Cc1ccco1	-2.2	0.5	-0.2	-5.1	-10.7	-17.8	.	.	.	.
O=[N+]([O-])/C=C\c1ccc(N2CCCC2)c(F)c1	37.7	13.0	64.2*	13.0	75.2*	31.0*	98.4*	100.0*	77.1*	22.5*
O=C(c1ccc(Cl)cc1)C(CN1CCCC1)c1ccccc1 (configuration not stated)	34.4	.	48.0*	2.1	59.1*	18.0	53.0*	102.6*	.	.	Exocytosis CP01=-9.3
Cc1ccc2c(C)c(C(=O)N3CCN(c4ncccn4)CC3)oc2c1C	-5.8	.	-5.4	1.1	-3.1	-13.3	.	.	.	.
OCC[C@H]1NCc2cc(CO)cc(-c3ccccc3)c21	-3.4	.	-2.6	-4.4	-0.9	-1.5	.	.	.	.
SMILES	B2AR ag	TLR4 MyD88 comp	ABHD5 PLIN5 PPI	TLR9-MyD88 inh	Exocytosis inh	NOD2 RIPK2 PPI	ABHD5-PLIN5 conf	HNF4 counter	NOD2 RIPK2 conf	BLA counter	others
CCCCn1c(NC(=O)CC)c(C#N)c2nc3ccccc3nc21	-11.7	-9.2	7.2	-2.2	4.9	5.9	.	.	.	.
COc1cccc(/C=C/C(=O)OCC(=O)c2ccc3c(c2)NC(=O)CO3)c1	2.1	.	-5.3	-5.9	-1.0	-2.9	.	.	.	.
O=c1c2ccccc2sn1-c1ccccc1	-20.2	8.7	111.1*	54.4*	99.4*	76.6*	.	.	49.8*	9.7	Exocytosis CP01=105.3*
N#Cc1ccc(C(C(=O)NCc2ccccc2)n2c(=O)c(-c3cc4ccccc4[nH]3)nc3ccccc32)cc1 (configuration not stated)	.	.	4.0	.	1.4	57.8*	.	.	54.0*	72.0*
COc1ccccc1C1CC(c2cccs2)=NN1C(=O)CCC(=O)O (configuration not stated)	5.9	.	-1.8	-9.0	-1.7	6.6	.	.	.	.
O=C(Nc1ccccc1)c1ccc(OC(=O)c2cc3ccccc3o2)cc1	12.9	-0.2	1.3	-5.2	-4.8	-8.3	.	.	.	.
